Our source for the outcome and Potency values is PubChem BioAssay (NCATS).

Structures are written as SMILES. Records with an inconclusive call do not appear. Unmarked numbers belong to inactive results. Calls of active or inactive are those of the source. Calls follow the shape of the dose curve; as a rule, active = well fitted curve in the direction sought with a large enough effect; inconclusive = small, poorly fitted or top-dose-only effect, or another doubt; inactive = no such curve, though single readings can be large; an effect the other way counts as inactive or inconclusive.

One assay deals with HACAT. Kind of assay: qHTS assay to identify novel small-molecules to repurpose for Merkel cell carcinoma treatment (AID 1296009). Also: nearly all actives have a fitted effect of over 60% in size. As to conditions: MCC and control cell lines, CellTiter-Glo viability, 72 h; at 44.8 µM (top of the series) unless noted. In a few lines:
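After compound transfer in DMSO, plates were kept 72 hr at 37 degree celsius. Luminescent ATP signal from CellTiter-Glo served as viability measure, normalized against DMSO and no-cell controls.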

The next assay has as its system C33A. Kind of assay: Primary qHTS to identify gynecologic anti-cancer compounds using libraries of approved drugs and bioactive compounds (AID 1345084). Also: nearly all actives have a fitted effect of over 55% in size. Also: potency is read from the fitted curve at half-maximal effect. As to conditions: Gynecologic cancer cell panel viability, ATPlite luminescence, 48 h; series mostly up to 57.5 µM. In outline:
(§1)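 Cells, 1,000 per well, were allowed to settle for 16 h at 37 C before compound addition. Five concentrations were tested for 48 h, and viability was read by ATPlite luminescence after 15 min at room temperature.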

A further assay deals with CAOV3. Described as above. As to conditions: Gynecologic cancer cell panel viability, ATPlite luminescence, 48 h; series mostly up to 57.5 µM. In a few lines: as §1
The test system of another assay is CASKI. The assay is described as above. As to conditions: Gynecologic cancer cell panel viability, ATPlite luminescence, 48 h; series mostly up to 57.5 µM. In outline: as §1
The test system of another assay is Es-2. The assay is described as above. As to conditions: Gynecologic cancer cell panel viability, ATPlite luminescence, 48 h; series mostly up to 57.5 µM. In a few lines:
as §1

In another assay the test system is HeLa. The assay is described as above. As to conditions: Gynecologic cancer cell panel viability, ATPlite luminescence, 48 h; series mostly up to 57.5 µM. In outline: as §1
Another assay relates to Hek293T. The assay is described as above. As to conditions: Gynecologic cancer cell panel viability, ATPlite luminescence, 48 h, control line for the selectivity index; series mostly up to 57.5 µM. In outline:
as §1

A further assay concerns JEG-3. Described as above. As to conditions: Gynecologic cancer cell panel viability, ATPlite luminescence, 48 h; series mostly up to 57.5 µM. In a few lines:
as §1

A further assay relates to OV90. The description is as above. The following applies: Gynecologic cancer cell panel viability, ATPlite luminescence, 48 h; series mostly up to 57.5 µM. In a few lines:
as §1

Another assay deals with PA-1. Described as above. As to conditions: Gynecologic cancer cell panel viability, ATPlite luminescence, 48 h; series mostly up to 57.5 µM. In a few lines: as §1
A further assay concerns SKOV3. The assay is described as above. The following applies: Gynecologic cancer cell panel viability, ATPlite luminescence, 48 h; series mostly up to 57.5 µM. In outline: as §1
The subject of another assay is Tov-21-G. The assay is described as above. The following applies: Gynecologic cancer cell panel viability, ATPlite luminescence, 48 h; series mostly up to 57.5 µM. In a few lines:
as §1

Another assay deals with Tov112D. The description is as above. As to conditions: Gynecologic cancer cell panel viability, ATPlite luminescence, 48 h; series mostly up to 57.5 µM. In outline: as §1

`COc1ccc(/C=C/C(=O)O[C@@H]2[C@@H](O)[C@@H](O)[C@H](O[C@H]3[C@@H]4C=CO[C@@H](O[C@@H]5O[C@H](CO)[C@@H](O)[C@H](O)[C@H]5O)[C@@H]4[C@@]4(CO)O[C@@H]34)O[C@H]2C)cc1`: in the assay with HACAT, the outcome is “inactive [at 17.4 µM]”. The Potency entry in the assay with C33A, in the assay on CAOV3, in the assay with Es-2, in the assay with HeLa, in the assay on Hek293T and in the assay on JEG-3 was “inactive” in each case. For the same compound, the Potency entry in the assay on OV90, in the assay on PA-1, in the assay with SKOV3, in the assay with Tov-21-G and in the assay with Tov112D was “inactive” throughout. The compound was called inactive in the assay with CASKI.
As to `C=CC1(C)CC2CCC3C(C)(C(=O)O)CCCC3(C)C2=CC1=O` (configuration not stated), the compound was classed as inactive with HACAT and with CASKI. Also, the Potency result in the assay with C33A, in the assay with CAOV3, in the assay with Es-2, in the assay with HeLa, with Hek293T and with JEG-3 was “inactive” throughout. In addition, the Potency result in the assay on OV90, in the assay with PA-1, with SKOV3, in the assay with Tov-21-G and in the assay on Tov112D was “inactive” in each case.
As for `CC1=CCC[C@@H]2[C@@](C)(CCc3ccoc3)[C@H](C(=O)O)CC[C@@]12C`, the result in the assay on HACAT and in the assay with CASKI was inactive. The Potency result in the assay on C33A, in the assay with CAOV3, in the assay on Es-2, with HeLa, in the assay on Hek293T and with JEG-3 was “inactive” each time. Further, the Potency entry in the assay on OV90, in the assay with PA-1, with SKOV3, in the assay with Tov-21-G and with Tov112D was “inactive” throughout.
For `CC(C)C[C@H](NC(=O)[C@@H]1O[C@H]1C(=O)O)C(=O)NCCCCN=C(N)N`, the result with HACAT and in the assay with CASKI was inactive. The Potency entry in the assay with C33A, in the assay on CAOV3, with Es-2, with HeLa, with Hek293T and in the assay with JEG-3 was “inactive” in each case. The Potency result in the assay with PA-1, in the assay on SKOV3, in the assay with Tov-21-G and with Tov112D was “inactive” in each case. In addition, the Potency in the assay on OV90 is 28.2 µM (active).
For the compound `COC(=O)[C@]1(C)CCC[C@@]2(C)C(=O)CC[C@H]3C(=O)C=C(CC[C@@H]21)C3O` (some centres not stated), the compound was classed as inactive in the assay on HACAT and in the assay with CASKI. Moreover, the Potency result in the assay on C33A, with CAOV3, with Es-2, in the assay on HeLa, in the assay on Hek293T and in the assay with JEG-3 was “inactive” in each case. The Potency entry in the assay on OV90, with PA-1, in the assay on SKOV3, in the assay with Tov-21-G and in the assay with Tov112D was “inactive” each time.
Consider `O=C(C1OC1/C=C/c1ccc2c(c1)OCO2)N1CCCCC1` (configuration not stated), for which the outcome in the assay with HACAT and in the assay on CASKI was inactive. Moreover, the Potency result in the assay on C33A, in the assay with CAOV3, in the assay on Es-2, in the assay on HeLa, in the assay on Hek293T and with JEG-3 was “inactive” each time. The Potency result in the assay on OV90, in the assay with PA-1, in the assay with SKOV3, in the assay on Tov-21-G and in the assay with Tov112D was “inactive” in each case.
In the case of `C/C=C(/C)C(=O)O[C@H]1C[C@]2(C)O[C@@H]2[C@@H](OC(C)=O)[C@@]2(C)CC[C@@](O)(C(C)C)[C@H]12`, the compound was classed as inactive in the assay on HACAT and in the assay on CASKI. For the same compound, the Potency result with C33A, in the assay with CAOV3, in the assay with Es-2, in the assay with HeLa, in the assay with Hek293T and in the assay with JEG-3 was “inactive” throughout. Further, the Potency entry with OV90, with PA-1, with SKOV3, in the assay with Tov-21-G and in the assay on Tov112D was “inactive” throughout.
In the case of `C=C1C[C@]23C[C@@]1(O)CC[C@H]2[C@@]12C=C[C@H](O)[C@@](C)(C(=O)O1)[C@H]2[C@@H]3C(=O)O`, the compound was classed as inactive in the assay with HACAT and in the assay on CASKI. In addition, the Potency entry in the assay on C33A, in the assay with CAOV3, with Es-2, in the assay on HeLa, in the assay with Hek293T and in the assay with JEG-3 was “inactive” throughout. Moreover, the Potency result in the assay on OV90, with PA-1, in the assay on SKOV3, with Tov-21-G and with Tov112D was “inactive” throughout.
For the compound `O=C(/C=C/c1ccccc1)OC[C@H]1O[C@@H](OC(=O)c2cc(O)c(O)c(O)c2)[C@H](O)[C@@H](O)[C@@H]1O`, in the assay on HACAT, the outcome is “inactive [at 17.4 µM]”. The Potency result with C33A, with CAOV3, in the assay on Es-2, in the assay on HeLa, in the assay on Hek293T and in the assay with JEG-3 was “inactive” each time. In addition, the Potency result in the assay with OV90, in the assay with PA-1, with Tov-21-G and with Tov112D was “inactive” in each case. Besides, the compound was classed as inactive in the assay on CASKI.
With `COc1cc(Nc2ccc([N+](=O)[O-])cc2C(=O)O)cc2ccccc12`, the call in the assay on HACAT and in the assay with CASKI was inactive. Besides, the Potency result in the assay on C33A, in the assay with CAOV3, in the assay on Es-2, with HeLa, in the assay on Hek293T and in the assay with JEG-3 was “inactive” each time. Moreover, the Potency entry with OV90, with PA-1, in the assay on Tov-21-G and in the assay on Tov112D was “inactive” in each case.
Take `CC1C2=CC(=O)OC2(O)CC2C1C(OC(=O)c1ccccc1)C(OC(=O)c1ccccc1)C1(O)C2(C)CCC(O)C1(C)C(=O)O` (configuration not stated): the outcome in the assay with HACAT was “inactive [at 17.4 µM]”. The Potency entry with C33A, with CAOV3, with Es-2, in the assay with HeLa, with Hek293T and in the assay with JEG-3 was “inactive” in each case. The Potency entry in the assay with OV90, with PA-1, in the assay with Tov-21-G and in the assay on Tov112D was “inactive” each time. In the assay on CASKI, the outcome was inactive.
In the case of `O=C(O)c1cccc(CN2C(=O)/C(=C(\c3ccccc3)c3ccc(Cl)cc3)c3ccccc32)c1`, the compound was classed as inactive in the assay on HACAT and in the assay on CASKI. The Potency result with C33A, with CAOV3, in the assay with Es-2, with HeLa, with Hek293T and with JEG-3 was “inactive” in each case. The Potency entry in the assay on OV90, in the assay with PA-1, in the assay on Tov-21-G and in the assay with Tov112D was “inactive” each time.
Take `CC1=CC2=C(C)C(=O)[C@](C)(O)[C@H](O)C2=CO1`: the compound was called inactive in the assay on HACAT and in the assay with CASKI. Further, the Potency entry in the assay with C33A, with CAOV3, with Es-2, with HeLa, with Hek293T and in the assay on JEG-3 was “inactive” each time. Also, the Potency result in the assay on OV90, with PA-1, with SKOV3, in the assay with Tov-21-G and with Tov112D was “inactive” in each case.
Regarding `COc1cc2c(c(O)c1OC/C=C(\C)CC/C=C(/C)CCC=C(C)C)CN(C(CCC(=O)O)C(=O)O)C2=O` (configuration not stated), the outcome in the assay with HACAT is “inactive [at 17.4 µM]”. Besides, the Potency result in the assay with C33A, with CAOV3, in the assay on Es-2, in the assay with HeLa, in the assay with Hek293T and in the assay with JEG-3 was “inactive” each time. Further, the Potency result with OV90, in the assay on PA-1, in the assay on Tov-21-G and with Tov112D was “inactive” each time. The outcome in the assay with CASKI was inactive.
